Results on 1 sequence are retold here after article PMC7862700, “An all-to-all approach to the identification of sequence-specific readers for epigenetic DNA modifications on cytosine”.

Holding throughout (assay): DAPPL (digital affinity profiling via proximity ligation, sequencing); 10 mM Tris-HCl pH 7.5, 50 mM NaCl, 1 mM DTT, 4% glycerol, room temperature, 30 min; GST-TFs on glutathione beads, 16-mer random dsDNA library, 0.1% formaldehyde crosslink after washing; high values mean tight binding
One test deals with T1, FLI1 (Homo sapiens, UniProt Q01543 1-452).
T1 sequence: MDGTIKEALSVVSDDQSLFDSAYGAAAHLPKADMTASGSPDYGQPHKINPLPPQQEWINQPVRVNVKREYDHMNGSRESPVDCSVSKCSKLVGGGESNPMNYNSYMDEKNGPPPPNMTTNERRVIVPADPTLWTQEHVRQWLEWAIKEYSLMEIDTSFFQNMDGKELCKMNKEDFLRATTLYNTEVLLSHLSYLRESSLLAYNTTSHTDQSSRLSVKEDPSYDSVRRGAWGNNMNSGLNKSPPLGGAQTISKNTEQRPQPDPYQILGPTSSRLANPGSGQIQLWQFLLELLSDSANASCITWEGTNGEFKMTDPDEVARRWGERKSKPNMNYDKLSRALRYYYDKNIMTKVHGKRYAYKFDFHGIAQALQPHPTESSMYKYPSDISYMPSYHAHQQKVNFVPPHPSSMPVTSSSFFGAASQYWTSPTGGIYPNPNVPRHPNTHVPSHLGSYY
As to conditions: protein: recombinant; tags: N-terminal GST; dsDNA, one strand shown. A digest of the protocol:
(§1)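 Beads coated with glutathione captured GST-fused human transcription factors that had been expressed in yeast, and the factors were then given DNA barcodes and pooled with a tag-only sample. The pools were incubated with 200 nmole of a random double-stranded 16-mer DNA library in Tris/NaCl/DTT/glycerol buffer for 30 min at room temperature, washed, crosslinked with 0.1% formaldehyde and proximity-ligated with BsaI/T4 ligase at 37 °C for 1 h. PCR amplification and Illumina NextSeq500 sequencing came last. Binding signal is each hexamer's read frequency for a factor divided by its frequency for the tag-only sample.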

The target in the next test is T2, GABPA (Homo sapiens, UniProt Q06546 1-454).
T2 sequence: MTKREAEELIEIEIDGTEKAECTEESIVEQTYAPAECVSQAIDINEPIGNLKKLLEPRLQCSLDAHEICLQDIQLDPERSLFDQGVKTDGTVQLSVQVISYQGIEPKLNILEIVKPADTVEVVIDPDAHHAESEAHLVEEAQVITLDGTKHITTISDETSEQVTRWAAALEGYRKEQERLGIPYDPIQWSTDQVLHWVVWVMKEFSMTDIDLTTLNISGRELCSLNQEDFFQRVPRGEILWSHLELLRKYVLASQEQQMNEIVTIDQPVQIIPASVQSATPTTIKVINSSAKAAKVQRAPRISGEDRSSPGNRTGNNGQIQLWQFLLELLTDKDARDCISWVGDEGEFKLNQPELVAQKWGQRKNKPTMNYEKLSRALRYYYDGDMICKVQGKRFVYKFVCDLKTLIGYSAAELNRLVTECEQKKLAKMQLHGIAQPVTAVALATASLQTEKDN
The conditions noted are these: protein: recombinant; tags: N-terminal GST; dsDNA, one strand shown. A digest of the protocol: as §1

The target of another test is T3, ERG (Homo sapiens, UniProt P11308 1-479).
T3 sequence: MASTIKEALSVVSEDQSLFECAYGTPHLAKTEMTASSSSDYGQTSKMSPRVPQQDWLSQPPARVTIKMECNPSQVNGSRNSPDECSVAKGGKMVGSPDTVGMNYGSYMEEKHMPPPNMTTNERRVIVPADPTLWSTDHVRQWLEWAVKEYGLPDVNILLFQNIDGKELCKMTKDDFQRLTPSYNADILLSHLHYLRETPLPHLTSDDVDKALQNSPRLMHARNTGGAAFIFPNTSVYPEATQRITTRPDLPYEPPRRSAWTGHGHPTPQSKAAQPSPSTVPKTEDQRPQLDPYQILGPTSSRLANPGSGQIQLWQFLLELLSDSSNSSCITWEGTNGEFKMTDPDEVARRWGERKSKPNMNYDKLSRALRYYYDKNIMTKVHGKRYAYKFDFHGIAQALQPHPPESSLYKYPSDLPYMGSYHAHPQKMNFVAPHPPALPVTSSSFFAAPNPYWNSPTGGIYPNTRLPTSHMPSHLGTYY
As to conditions: protein: recombinant; tags: N-terminal GST; dsDNA, one strand shown. A digest of the protocol: as §1

In a further test the target is ELF1 (Homo sapiens, UniProt P32519 1-619). As to conditions: protein: recombinant; tags: N-terminal GST; dsDNA, one strand shown. The method, boiled down: as §1
ELF1, sequence (P32519 whole entry): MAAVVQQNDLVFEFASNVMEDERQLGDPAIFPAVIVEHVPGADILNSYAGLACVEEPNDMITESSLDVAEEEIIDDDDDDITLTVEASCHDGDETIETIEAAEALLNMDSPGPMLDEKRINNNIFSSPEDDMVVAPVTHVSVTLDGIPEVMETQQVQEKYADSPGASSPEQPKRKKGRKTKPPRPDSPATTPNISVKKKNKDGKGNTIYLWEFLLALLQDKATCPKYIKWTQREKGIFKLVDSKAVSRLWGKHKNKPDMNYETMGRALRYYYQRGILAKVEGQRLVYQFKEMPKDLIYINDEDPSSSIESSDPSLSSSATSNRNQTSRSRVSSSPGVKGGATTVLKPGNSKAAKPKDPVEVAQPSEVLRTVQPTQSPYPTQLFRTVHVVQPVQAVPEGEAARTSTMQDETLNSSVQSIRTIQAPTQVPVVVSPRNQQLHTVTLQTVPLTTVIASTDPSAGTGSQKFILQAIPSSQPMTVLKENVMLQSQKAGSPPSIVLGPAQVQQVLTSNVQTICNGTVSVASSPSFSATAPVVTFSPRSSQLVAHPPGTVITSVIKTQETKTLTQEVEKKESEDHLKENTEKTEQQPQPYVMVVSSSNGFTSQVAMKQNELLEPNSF
The target of a further test is T4, EHF (Homo sapiens, UniProt Q9NZC4 1-300).
T4 sequence: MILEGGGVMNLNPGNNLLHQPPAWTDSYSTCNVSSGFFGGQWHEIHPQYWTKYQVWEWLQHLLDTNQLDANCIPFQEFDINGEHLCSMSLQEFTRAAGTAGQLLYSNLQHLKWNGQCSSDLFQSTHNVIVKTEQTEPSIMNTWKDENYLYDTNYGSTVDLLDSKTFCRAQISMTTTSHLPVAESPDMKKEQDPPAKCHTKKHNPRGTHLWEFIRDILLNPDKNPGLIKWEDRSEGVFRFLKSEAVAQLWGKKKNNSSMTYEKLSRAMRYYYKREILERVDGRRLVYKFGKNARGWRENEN
As to conditions: protein: recombinant; tags: N-terminal GST; dsDNA, one strand shown. The method, boiled down: as §1

The target of another test is SPI1 (Homo sapiens, UniProt P17947 1-270). As to conditions: protein: recombinant; tags: N-terminal GST; dsDNA, one strand shown. The method, boiled down:
as §1

The next test addresses SPIB (Homo sapiens, UniProt Q01892 1-262). The conditions noted are these: protein: recombinant; tags: N-terminal GST; dsDNA, one strand shown. The method, boiled down: as §1
For a further test, the target named is T5, FEV (Homo sapiens, UniProt Q99581 1-238).
T5 sequence: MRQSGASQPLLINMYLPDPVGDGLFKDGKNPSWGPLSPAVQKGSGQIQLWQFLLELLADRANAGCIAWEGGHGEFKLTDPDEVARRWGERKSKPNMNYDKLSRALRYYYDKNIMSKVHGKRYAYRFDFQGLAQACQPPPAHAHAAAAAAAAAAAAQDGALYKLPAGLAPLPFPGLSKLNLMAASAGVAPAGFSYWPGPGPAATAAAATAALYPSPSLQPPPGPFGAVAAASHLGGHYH
The conditions noted are these: protein: recombinant; tags: N-terminal GST; dsDNA, one strand shown. The method, boiled down:
as §1

The target of a further test is ETV5 (Homo sapiens, UniProt P41161 1-510). The conditions noted are these: protein: recombinant; tags: N-terminal GST; dsDNA, one strand shown. A digest of the protocol:
as §1

The target of the next test is HSF1 (Homo sapiens, UniProt Q00613 1-529). The conditions noted are these: protein: recombinant; tags: N-terminal GST; chain copies: 3; dsDNA, one strand shown. A digest of the protocol:
as §1

A further test addresses T6, SPIC (Homo sapiens, UniProt Q8N5J4 1-248).
T6 sequence: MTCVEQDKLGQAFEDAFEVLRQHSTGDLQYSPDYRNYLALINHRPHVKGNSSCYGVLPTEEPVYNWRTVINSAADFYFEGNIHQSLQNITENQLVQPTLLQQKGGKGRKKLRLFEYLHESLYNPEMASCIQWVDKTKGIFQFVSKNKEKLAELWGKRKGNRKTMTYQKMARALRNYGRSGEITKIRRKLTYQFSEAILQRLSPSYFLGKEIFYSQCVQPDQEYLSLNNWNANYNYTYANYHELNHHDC
The conditions noted are these: protein: recombinant; tags: N-terminal GST; dsDNA, one strand shown. A digest of the protocol:
as §1

The target of a further test is ELF4 (Homo sapiens, UniProt Q99607 1-663). The conditions noted are these: protein: recombinant; tags: N-terminal GST; dsDNA, one strand shown. The method, boiled down:
as §1

The next test addresses T7, ELK4 (Homo sapiens, UniProt P28324-2 1-405).
T7 sequence: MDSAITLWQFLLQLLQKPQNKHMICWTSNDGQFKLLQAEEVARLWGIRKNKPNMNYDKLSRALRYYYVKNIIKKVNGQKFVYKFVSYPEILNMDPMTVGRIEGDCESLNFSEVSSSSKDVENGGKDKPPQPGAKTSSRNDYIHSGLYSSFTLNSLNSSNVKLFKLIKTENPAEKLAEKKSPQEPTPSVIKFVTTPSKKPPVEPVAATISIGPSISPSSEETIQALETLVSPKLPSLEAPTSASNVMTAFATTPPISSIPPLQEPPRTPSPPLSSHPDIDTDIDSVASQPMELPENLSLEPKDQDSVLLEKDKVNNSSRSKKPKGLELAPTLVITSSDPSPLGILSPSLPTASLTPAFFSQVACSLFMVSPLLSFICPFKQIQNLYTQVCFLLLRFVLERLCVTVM
The conditions noted are these: protein: recombinant; tags: N-terminal GST; dsDNA, one strand shown. The method, boiled down: as §1

In the next test the target is T8, ETV2 (Homo sapiens, UniProt O00321 1-342).
T8 sequence: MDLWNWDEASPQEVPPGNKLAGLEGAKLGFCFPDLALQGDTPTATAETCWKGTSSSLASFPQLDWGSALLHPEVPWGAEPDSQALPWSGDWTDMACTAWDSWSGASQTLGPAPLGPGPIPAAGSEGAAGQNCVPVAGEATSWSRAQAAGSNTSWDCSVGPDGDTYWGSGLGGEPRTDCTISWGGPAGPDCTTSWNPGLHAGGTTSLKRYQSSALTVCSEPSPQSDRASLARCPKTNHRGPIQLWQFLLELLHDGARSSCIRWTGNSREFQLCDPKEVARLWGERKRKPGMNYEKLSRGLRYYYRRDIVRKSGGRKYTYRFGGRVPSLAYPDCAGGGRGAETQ
The conditions noted are these: protein: recombinant; tags: N-terminal GST; dsDNA, one strand shown. The method, boiled down:
as §1

The target in a further test is T9, ELF3 (Homo sapiens, UniProt P78545 1-371).
T9 sequence: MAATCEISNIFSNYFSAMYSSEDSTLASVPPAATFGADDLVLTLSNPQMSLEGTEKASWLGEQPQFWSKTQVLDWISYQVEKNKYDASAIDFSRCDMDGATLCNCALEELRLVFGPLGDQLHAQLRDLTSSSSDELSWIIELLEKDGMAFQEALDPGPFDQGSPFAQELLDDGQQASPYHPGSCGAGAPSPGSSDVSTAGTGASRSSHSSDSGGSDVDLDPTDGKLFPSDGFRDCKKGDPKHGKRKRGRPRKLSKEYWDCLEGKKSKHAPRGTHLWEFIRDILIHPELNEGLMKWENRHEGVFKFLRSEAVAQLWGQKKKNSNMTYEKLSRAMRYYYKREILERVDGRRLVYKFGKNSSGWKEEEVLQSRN
The conditions noted are these: protein: recombinant; tags: N-terminal GST; dsDNA, one strand shown. A digest of the protocol: as §1

In a further test the target is CRX (Homo sapiens, UniProt O43186 1-299). As to conditions: protein: recombinant; tags: N-terminal GST; dsDNA, one strand shown. A digest of the protocol: as §1
CRX, sequence (O43186 whole entry): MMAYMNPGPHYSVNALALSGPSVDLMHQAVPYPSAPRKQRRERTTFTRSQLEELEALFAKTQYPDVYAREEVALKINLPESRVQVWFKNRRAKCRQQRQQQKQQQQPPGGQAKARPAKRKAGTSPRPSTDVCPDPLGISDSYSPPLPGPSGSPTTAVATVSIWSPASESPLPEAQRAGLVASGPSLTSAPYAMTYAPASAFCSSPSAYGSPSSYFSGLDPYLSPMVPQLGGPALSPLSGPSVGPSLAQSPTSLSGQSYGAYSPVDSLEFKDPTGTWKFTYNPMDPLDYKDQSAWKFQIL
A further test has as its target ETV1 (Homo sapiens, UniProt P50549 1-477). The conditions noted are these: protein: recombinant; tags: N-terminal GST; dsDNA, one strand shown. The method, boiled down:
as §1

ETV1, sequence (P50549 whole entry): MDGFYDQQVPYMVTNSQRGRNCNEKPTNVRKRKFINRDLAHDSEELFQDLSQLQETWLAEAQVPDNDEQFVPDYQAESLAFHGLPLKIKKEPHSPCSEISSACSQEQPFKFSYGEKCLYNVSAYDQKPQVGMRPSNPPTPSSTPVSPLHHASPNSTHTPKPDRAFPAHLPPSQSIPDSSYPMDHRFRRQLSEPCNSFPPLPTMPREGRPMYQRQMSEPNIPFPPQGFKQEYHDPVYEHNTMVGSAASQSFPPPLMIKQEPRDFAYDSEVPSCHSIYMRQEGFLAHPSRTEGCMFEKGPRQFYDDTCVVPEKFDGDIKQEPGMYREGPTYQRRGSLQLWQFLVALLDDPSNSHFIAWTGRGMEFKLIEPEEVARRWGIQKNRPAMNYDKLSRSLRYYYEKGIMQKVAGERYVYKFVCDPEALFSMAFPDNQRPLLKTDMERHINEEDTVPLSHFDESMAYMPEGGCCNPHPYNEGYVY
SPIB, sequence (Q01892 whole entry): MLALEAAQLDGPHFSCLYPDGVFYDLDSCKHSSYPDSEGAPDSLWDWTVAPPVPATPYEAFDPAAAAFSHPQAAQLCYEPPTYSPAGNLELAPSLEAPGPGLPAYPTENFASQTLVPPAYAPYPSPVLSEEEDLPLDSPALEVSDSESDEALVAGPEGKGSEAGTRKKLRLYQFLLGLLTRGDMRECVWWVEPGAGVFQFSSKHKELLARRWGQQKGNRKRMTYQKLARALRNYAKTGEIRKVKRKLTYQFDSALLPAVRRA
ELF4, sequence (Q99607 whole entry): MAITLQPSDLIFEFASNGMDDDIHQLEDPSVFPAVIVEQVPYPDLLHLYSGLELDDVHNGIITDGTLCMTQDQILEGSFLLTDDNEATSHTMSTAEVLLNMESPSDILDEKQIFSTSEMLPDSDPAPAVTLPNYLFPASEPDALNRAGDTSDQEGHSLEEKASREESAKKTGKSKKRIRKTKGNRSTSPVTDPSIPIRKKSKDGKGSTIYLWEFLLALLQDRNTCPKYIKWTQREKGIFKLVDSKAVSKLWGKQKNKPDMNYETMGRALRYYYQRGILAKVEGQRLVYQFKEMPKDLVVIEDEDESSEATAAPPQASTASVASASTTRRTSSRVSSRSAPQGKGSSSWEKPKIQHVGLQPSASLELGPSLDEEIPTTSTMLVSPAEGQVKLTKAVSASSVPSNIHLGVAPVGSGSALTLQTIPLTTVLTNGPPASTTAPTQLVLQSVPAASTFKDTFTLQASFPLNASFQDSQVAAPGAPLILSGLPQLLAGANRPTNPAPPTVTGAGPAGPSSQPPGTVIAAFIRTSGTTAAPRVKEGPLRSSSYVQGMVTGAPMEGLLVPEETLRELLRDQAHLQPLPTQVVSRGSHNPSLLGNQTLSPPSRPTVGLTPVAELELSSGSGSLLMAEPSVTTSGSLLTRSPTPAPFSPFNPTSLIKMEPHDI
HSF1, sequence (Q00613 whole entry): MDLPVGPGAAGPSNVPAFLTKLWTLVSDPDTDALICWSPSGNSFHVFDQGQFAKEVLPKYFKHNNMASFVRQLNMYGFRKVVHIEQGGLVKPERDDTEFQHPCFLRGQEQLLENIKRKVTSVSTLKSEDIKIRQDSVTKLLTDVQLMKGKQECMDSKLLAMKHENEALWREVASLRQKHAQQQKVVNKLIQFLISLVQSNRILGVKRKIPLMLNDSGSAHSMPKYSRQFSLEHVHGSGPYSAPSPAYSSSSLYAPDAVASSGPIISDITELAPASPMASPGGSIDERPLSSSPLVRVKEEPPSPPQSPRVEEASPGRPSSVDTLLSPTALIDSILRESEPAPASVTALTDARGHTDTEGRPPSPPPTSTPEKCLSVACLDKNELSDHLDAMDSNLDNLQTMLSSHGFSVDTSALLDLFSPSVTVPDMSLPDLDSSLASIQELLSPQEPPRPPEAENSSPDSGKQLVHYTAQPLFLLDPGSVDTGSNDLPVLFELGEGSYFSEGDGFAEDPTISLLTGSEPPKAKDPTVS
ETV5, sequence (P41161 whole entry): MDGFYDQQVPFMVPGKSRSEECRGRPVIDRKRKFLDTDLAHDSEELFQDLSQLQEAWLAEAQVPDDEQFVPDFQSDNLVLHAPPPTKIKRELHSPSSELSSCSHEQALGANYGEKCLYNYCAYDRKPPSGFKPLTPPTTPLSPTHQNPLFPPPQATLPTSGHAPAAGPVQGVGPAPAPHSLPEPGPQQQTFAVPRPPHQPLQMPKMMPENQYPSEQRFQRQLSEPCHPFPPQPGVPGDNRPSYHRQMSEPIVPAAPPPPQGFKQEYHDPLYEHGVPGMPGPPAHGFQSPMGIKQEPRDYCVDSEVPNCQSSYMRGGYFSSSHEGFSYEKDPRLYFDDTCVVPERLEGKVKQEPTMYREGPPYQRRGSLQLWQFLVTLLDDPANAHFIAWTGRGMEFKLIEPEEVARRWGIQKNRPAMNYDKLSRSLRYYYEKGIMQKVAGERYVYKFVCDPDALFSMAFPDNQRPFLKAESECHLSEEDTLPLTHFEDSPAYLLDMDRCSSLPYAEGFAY

Regarding TTTGAG, the binding signal with FLI1 is 1.13 fold enrichment (6-mer frequency, TF over GST control); with GABPA, 1.28 fold enrichment (6-mer frequency, TF over GST control); in the test with ERG, 1.05 fold enrichment (6-mer frequency, TF over GST control); in the test with ELF1 it was 1.13 fold enrichment (6-mer frequency, TF over GST control); in the test with EHF, 1.09 fold enrichment (6-mer frequency, TF over GST control); with SPI1 it was 1.16 fold enrichment (6-mer frequency, TF over GST control). The binding signal in the test with SPIB was 1.12 fold enrichment (6-mer frequency, TF over GST control); in the test with FEV, 1.03 fold enrichment (6-mer frequency, TF over GST control); with ETV5, 1.02 fold enrichment (6-mer frequency, TF over GST control); in the test with HSF1, 1.1 fold enrichment (6-mer frequency, TF over GST control); with SPIC, 1.36 fold enrichment (6-mer frequency, TF over GST control); with ELF4, 1.02 fold enrichment (6-mer frequency, TF over GST control). For the same sequence, the binding signal was 1.23 fold enrichment (6-mer frequency, TF over GST control) with ELK4; 1.04 fold enrichment (6-mer frequency, TF over GST control) in the test with ETV2; 1.08 fold enrichment (6-mer frequency, TF over GST control) with ELF3; 1.23 fold enrichment (6-mer frequency, TF over GST control) in the test with CRX; 1.14 fold enrichment (6-mer frequency, TF over GST control) with ETV1.
